Source: PubChem (National Center for Advancing Translational Sciences (NCATS))
Compounds with a hit are over-represented: about 1.6% of the library has one in this group of screens.
Giardia killer: kills Giardia lamblia. activity change, % at 7.66 µM, hits read low. actives 0.15% (n = 340,000). Giardia lamblia trophozoite viability; in the data active = activity change below about -80%; inconclusive = between about -30% and that limit;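 note: parasites exposed to compound for two days anaerobically before the ATP read; % is set by controls: 0 for no effect and ±100 for the full control effect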
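Giardia trophozoites, 100 cells per well, were exposed to compounds for 48 hrs at 37 deg C under anaerobic conditions; viability was then read as ATP content by bioluminescence after 15-30 min at room temperature.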
gsp antag: gsp mutant antagonism; Potency, µM (top dose mostly 76.9 µM), without a hit: at the top dose activity change, negative = inhibition, most hits filed as inhibitors; actives 0.4% (n = 340,000); gsp-mutant cells, cAMP HTRF, 30 min; calls by dose curve; cell line not stated here;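 note: intracellular cAMP measured with PDE inhibitor Ro 20-1724 present during compound exposure; potency is the fitted concentration of half-maximal effect; % is set by controls: 0 for no effect and ±100 for the full control effect; nearly all actives have a fitted effect of over 65% in size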
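Measurement of cellular cAMP by homogeneous time-resolved fluorescence following a 30 min compound exposure at 37C. The PDE inhibitor […] was present throughout; the assay buffer was DPBS with 0.05% BSA and 0.005% Tween 20.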
RXFP1 antag: RXFP1 (human) relaxin receptor antagonism | HEK293-RXFP1, relaxin-stimulated cAMP HTRF, 30 min; hits give low values | actives 0.59% (n = 350,000) | Q9HBX9 | activity change, negative = inhibition, % at 57.5 µM;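 active = activity change of -60% or lower, but not beyond a set lower limit; inconclusive = change between -60% and -40%, or beyond the set limit; inactive = change above -40%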; note: % is set by controls: 0 for no effect and ±100 for the full control effect
Target sequence (Q9HBX9 whole entry, looked up): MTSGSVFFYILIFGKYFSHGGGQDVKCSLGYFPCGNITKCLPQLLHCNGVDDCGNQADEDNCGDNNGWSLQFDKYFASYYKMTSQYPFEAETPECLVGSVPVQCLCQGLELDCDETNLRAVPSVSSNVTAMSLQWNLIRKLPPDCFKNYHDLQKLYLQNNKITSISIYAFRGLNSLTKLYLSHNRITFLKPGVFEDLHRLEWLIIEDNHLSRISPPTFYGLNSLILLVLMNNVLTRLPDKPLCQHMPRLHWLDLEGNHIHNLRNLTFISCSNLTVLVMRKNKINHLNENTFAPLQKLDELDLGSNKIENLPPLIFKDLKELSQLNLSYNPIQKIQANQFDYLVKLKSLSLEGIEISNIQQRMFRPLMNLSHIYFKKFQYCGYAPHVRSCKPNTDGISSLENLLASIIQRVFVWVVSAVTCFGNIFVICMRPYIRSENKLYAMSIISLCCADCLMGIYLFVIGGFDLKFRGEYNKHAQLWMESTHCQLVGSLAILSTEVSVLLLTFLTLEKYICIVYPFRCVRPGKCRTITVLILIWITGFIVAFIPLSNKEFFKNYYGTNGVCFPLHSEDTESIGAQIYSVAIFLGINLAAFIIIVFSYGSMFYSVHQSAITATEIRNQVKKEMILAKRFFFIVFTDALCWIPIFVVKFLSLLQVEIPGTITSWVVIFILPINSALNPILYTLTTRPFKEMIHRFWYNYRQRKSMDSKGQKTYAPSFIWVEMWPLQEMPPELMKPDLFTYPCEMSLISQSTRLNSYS
gsp ag: gsp mutant agonism. gsp mutant cells, cAMP HTRF, 30 min. Potency, µM (top dose mostly 76.9 µM), inactives show top-dose activation (cAMP increase), actives largely listed as activators. actives 0.13% (n = 340,000). AID 624287; active = well fitted activation curve with a large enough effect; inconclusive = small, poorly fitted or top-dose-only effect, or another doubt; inactive = no such curve, though single readings can be large or run the other way; cell line not stated here;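 note: phosphodiesterase inhibitor Ro 20-1724 added with compounds to block cAMP breakdown; potency is the fitted concentration of half-maximal effect; nearly all actives have a fitted effect of over 60% in size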
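Cells stably selected in G418 were plated at 2000/well, grown 16-24 hr, then given compounds in DMSO with the PDE inhibitor […] (300 uM solution added) for 30 min at 37C; cAMP was read by HTRF.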
FBPA coupling cs: inhibits coupling enzyme system, counter-screen for aldolase hits; coupling enzyme system counterscreen, AmpLite Red fluorescence; actives 0.67% (n = 290,000); activity change, negative = inhibition, % at 58.2 µM, hits read low; in the data active = activity change below about -30%; note: % is set by controls: 0 for no effect and ±100 for the full control effect
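Counterscreen of the coupled detection system alone, without aldolase: glyceraldehyde-3-phosphate coupling enzymes plus AmpLite Red readout. Compounds at 57.5 uM final, 10 min RT preincubation, 20 min RT reaction, fluorescence 525/598 nm.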
RXFP1 agonist: agonists of human relaxin receptor RXFP1; HEK293T-RXFP1 cAMP TR-FRET, 30 min; response scale: percent of porcine relaxin response, buffer zero; Potency, µM (titrated, usually from 57.5 µM), for inactives: at the highest dose activation, hits mostly activators; actives 0.3% (n = 370,000); AID 2676; active = well fitted activation curve with a large enough effect; inconclusive = small, poorly fitted or top-dose-only effect; note: potency is the fitted concentration of half-maximal effect; % is set by controls: 0 for no effect and ±100 for the full control effect; nearly all actives have a fitted effect of over 60% in size
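HEK293 cells stably expressing RXFP1, treated 30 min at 37C with compounds plus PDE4 inhibitor Ro 20174; cAMP measured by HTRF TR-FRET. Normalized to buffer and 29 nM porcine relaxin; EC50 by Hill fit.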
Numbers without * were called inactive; u = inconclusive; x = no result given; ! = not active in a repeat; [ ] = another dose, or the depositor's remark.

SMILES	Giardia killer	gsp antag	RXFP1 antag	gsp ag	FBPA coupling cs	RXFP1 agonist
O=C(NCCN1CCOCC1)c1c(O)nc2ccccn2c1=O	1.5	3.0%	-90.7*	15.4%	-1.0	17.2%
COc1ccc(NC(=O)N2CCC(c3ccccc3)C2)c(OC)c1 (stereo not given)	-0.5	50.1µM*	x	-2.3%	3.0	-0.1%
Cn1cc(C(=O)C(=O)NC2CCCCC2)c2ccccc21	1.1	50.1µM*	5.1	26.1%	x	5.6%
COc1ncc2nc(CCc3ccccc3)c(=O)n(CCC#N)c2n1	x	x	x	x	3.7	x
CCC(C)n1nnc2c(=O)oc3ccccc3c21 (stereo not given)	1.2	-4.4%	-7.4	2.4%	2.2	0.1%
COC(=O)c1scc(-c2ccc(C)cc2)c1S(=O)(=O)N1CCN(c2ccc(C(C)=O)cc2)CC1	x	x	x	x	x	-0.8%
CN1C/C(=C/c2ccc(B(O)O)cc2)C(=O)/C(=C/c2ccc(B(O)O)cc2)C1	x	x	x	x	-1.3	x
FC(F)(F)c1nc(=S)c2ccccc2[nH]1	5.7	25.1%	8.5	2.24µM*	-4.9	0.3%
Cn1c(CNC(=O)c2ccco2)nnc1SCC(=O)c1ccccc1	11.6	1.4%	-7.3	28.0%[15.4 µM]	2.0	-0.2%
CN(C(=S)Nc1ccc(SC(F)F)cc1)C(c1ccccc1)c1ccccc1	-0.7	6.31µM*	-20.8	2.1%	-3.3	2.4%
Cc1oc(=O)oc1COC(=O)[C@@H]1N2C(=O)[C@@H](NC(=O)[C@H](N)c3ccccc3)[C@H]2SC1(C)C	x	x	-12.5	x	x	x
CCCc1cc(C(=O)N2CCCC(Cc3cccc(Cl)c3)(C(=O)OCC)C2)n(C)n1 (stereo not given)	-7.3	-12.1%	-63.7*	-16.8%	6.1	-7.0%
N#Cc1ccc2ccn(CC(=O)N3CCCc4ccccc43)c2c1	13.5	-8.1%	-10.1	-33.1%	-39.5*	-0.5%
COc1ccc(CNc2ncnc3nc[nH]c23)cc1OC	15.4	x	x	x	x	x
O=C(CNC(=O)Cc1ccccc1)NCC(=O)OCC(=O)c1cccc2ccccc12	13.7	-0.8%	-2.4	-1.1%	3.0	0.9%
O=c1ccn(-c2cccc(C(F)(F)F)c2)nc1-c1ccn(-c2ccccc2)n1	-4.1	-10.2%	0.8	u	-37.8*	1.8%
CC1CCCCN1C(=O)COC(=O)C1CCN(S(=O)(=O)c2ccc(Cl)c(C(F)(F)F)c2)CC1 (stereo not given)	16.0	4.7%	-65.0*	-0.4%[15.4 µM]	x	0.6%
CC(=O)Nc1ccc(C(=O)NC2CCSc3ccccc32)cc1 (stereo not given)	23.5	7.6%	5.9	15.9%	-5.3	0.5%
Cc1cccc(C)c1-n1cccc1/C=C1/C(=N)N2C(=NC1=O)SN=C2S(C)(=O)=O	19.3	u	-107.8*	5.1%[15.4 µM]	7.0	-1.5%
CC(Oc1ccccc1)C(=O)N=Nc1c(O)[nH]c2ccc([N+](=O)[O-])cc12 (stereo not given)	8.4	-12.0%	-83.8*	-34.7%	-0.2	1.1%
Cc1cc(Br)c2[nH]cc(CCNC(=O)c3ccco3)c2c1	-22.3	-15.2%	-88.2*	-25.4%	-3.4	-1.5%
CCCN1CNc2c(c(=O)[nH]c(=S)n2CCc2cc(C)ccc2C)C1	-21.2	x	x	x	x	x
CC(=O)c1ccc(OCC(=O)N2CCCCC2)cc1	x	x	-6.7	x	x	x
CCOC(=O)c1sc2nc(C)[nH]c(=S)c2c1C	11.9	3.0%	34.2	12.6µM*	-1.3	28.2µM*
CCOC(=O)c1c(C)oc2c1c(C(c1cccnc1)N1CCOCC1)c(O)c1ccccc12 (stereo not given)	-4.2	5.2%	7.4	0.0%	-44.1*	0.1%
SMILES	Giardia killer	gsp antag	RXFP1 antag	gsp ag	FBPA coupling cs	RXFP1 agonist
Cc1ccccc1-c1noc(N)c1C#N	-13.2	14.2%	4.9	26.8%	-6.3	-0.3%
CC(C)c1ccc(NC(=O)CSC2=Nc3ccccc3C3=NC(CC(=O)NC4CCCCC4)C(=O)N23)cc1 (stereo not given)	x	x	-39.8	x	x	-0.3%
Cc1ccc2c(c1)N(C(=O)Nc1cccc3c1CCCC3)CC(C)O2 (stereo not given)	x	x	u	x	x	0.3%
NC(=NCCc1c[nH]c2ccccc12)NS(=O)(=O)c1ccc(F)cc1	-5.3	-3.1%	9.9	-14.9%	-1.9	-0.2%
CN(C)S(=O)(=O)c1cccc(COc2ncnc3c(Cl)cc(Cl)cc23)c1	-25.9	-5.6%	11.9	u	1.2	15.8µM*
Cc1ccc(-c2csc(NC(=O)c3ccc([N+](=O)[O-])o3)n2)cc1	-95.3*	u	12.3	-45.3%	2.5	0.4%
COc1ccc(-n2c(SCC(=O)Nc3ccc(Br)cc3)nc(O)cc2=O)cc1	7.8	-15.4%	-66.5*	-9.5%[15.4 µM]	-0.3	0.3%
Cc1ccc(NS(=O)(=O)c2cccc3nsnc23)cc1	-7.4	1.4%	5.9	0.3%	-37.8*	0.2%
CS(=O)(=O)Cc1ccc(C(=O)N2CCN(C(=O)c3cccs3)CC2)cc1	6.9	5.9%	1.1	20.9%	x	x
Cc1ccc(O)c(-c2n[nH]c3c2C(c2ccc(F)cc2)N(Cc2ccco2)C3=O)c1 (stereo not given)	x	x	-63.9*	x	x	-0.5%
CC(C)c1nnc(NC(=O)CCC(=O)N2CCN(c3ccc(F)cc3)CC2)s1	-11.6	-6.0%	-10.0	-3.3%	x	0.7%
CCSc1nnc(NC(=O)C(C)(C(F)(F)F)C(F)(F)F)s1	-10.5	22.4µM*	-14.7	6.9%	-11.8	2.4%
CC(C)C(O)(c1ccccc1)C(CN1CCOCC1)c1ccccc1 (stereo not given)	-10.2	-0.3%	-11.6	14.2%	-0.3	1.9%
Cc1ccc(Cl)cc1NC(=S)N/N=C/c1cccc2ccccc12	-6.2	11.8%	-9.5	0.6%[15.4 µM]	0.3	0.5%
COc1ccc(NC(=O)C2=NN(C3CCS(=O)(=O)C3)C(=O)CC2)cn1 (stereo not given)	17.8	-3.7%	-2.6	13.4%	-42.1*	-1.0%
CCC1OCCC=CC1C (stereo not given)	x	x	x	x	0.1	x
CN(C)c1ccc(-c2nc3ccccn3c2Nc2ccc3c(c2)OCCO3)cc1	x	x	-6.7	x	x	27.0%
C=CCNC1=C(Cl)C(=O)c2ccccc2C1=O	-4.5	12.6%	12.0	u	-35.2*	2.0%
CC(=O)c1ccc(-n2c(CCC(=O)O)ccc2-c2ccc(Br)cc2)cc1	-26.0	0.891µM*	2.7	u	16.9	1.5%
Cc1ccc(CN2CC(C(=O)Nc3cc(C)ccn3)CC2=O)cc1 (stereo not given)	u	-9.7%	-117.8*	-0.4%[15.4 µM]	x	0.4%
O=C(COC(=O)CNC(=O)c1ccc(Br)o1)Nc1ccc2c(c1)OCCO2	-9.5	50.1µM*	3.0	-114.1%	0.0	0.5%
CCCC(=O)OCOC(=O)C1=C(C)NC(C)=C(C(=O)OC)C1c1cccc(Cl)c1Cl (stereo not given)	x	x	4.4	x	x	x
N#CC1=C2SCN(C3CCCCC3)CN2C(=O)CC1c1ccc(Br)cc1 (stereo not given)	x	x	-9.2	x	x	6.0%
O=C(c1ccco1)N1CCN(c2c([N+](=O)[O-])nn(-c3cccc(Cl)c3)[n+]2[O-])CC1	-86.6*	-1.9%	5.4	-24.9%	-5.0	0.8%
COc1ccc2c(c1)[nH]c1c(N3CCN(Cc4ccc5c(c4)OCO5)CC3)ncnc12	-2.3	39.8µM*	-12.7	-68.0%	-1.1	-2.5%
CCC1CN(C(=O)N2CCC(C(=O)NCCc3ccc(Cl)cc3)CC2)c2ccccc2O1 (stereo not given)	x	x	-36.0	x	x	-0.7%
